# According to the supplement of paper PMC7411054:
# Experiments:
# Conditions in all cases: treatment time: 24 h
# A549-ACTB-RAB5A [1] = experiment: phenotypically active (imaging signature differs from DMSO and reproducible) at any of 0.3-9 uM (binary (1 = active, 0 = inactive)); higher = active
# Method in brief: (§1)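 Live-cell features were measured per well and normalised to solvent control wells after fifteen gene-edited A549, HepG2 and WPMY1 reporter lines had been treated for 24 h at 0.3, 1, 3 or 9 µM in four wells each. A condition was deviating when ≥3 of 4 wells sat beyond the 95th percentile of control Euclidean distances. It was reproducible when the median replicate Pearson correlation exceeded the 95th percentile of non-replicates. Phenotypic activity demanded both.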
# A549-CANX-COX4 [2] = experiment: as above
# Method in brief: as §1
# A549-GM130-SQSTM1 [3] = experiment: as above
# Method in brief: as §1
# A549-TP53BP1-CLTA [4] = experiment: as above
# Method in brief: as §1
# A549-TUBA1B-RELA [5] = experiment: as above
# Method in brief: as §1
# HepG2-ACTB-RAB5A = experiment: as above
# Method in brief: as §1
# HepG2-CANX-COX4 = experiment: as above
# Method in brief: as §1
# HepG2-GM130-SQSTM1 = experiment: as above
# Method in brief: as §1
# HepG2-TP53BP1-CLTA = experiment: as above
# Method in brief: as §1
# HepG2-TUBA1B-RELA = experiment: as above
# Method in brief: as §1
# WPMY1-ACTB-RAB5A = experiment: as above
# Method in brief: as §1
# WPMY1-CANX-COX4 = experiment: as above
# Method in brief: as §1
# WPMY1-GM130-SQSTM1 = experiment: as above
# Method in brief: as §1
# WPMY1-TP53BP1-CLTA = experiment: as above
# Method in brief: as §1
# WPMY1-TUBA1B-RELA = experiment: as above
# Method in brief: as §1
# A549-ACTB-RAB5A [6] = experiment: lowest phenotypically active concentration; higher = less potent
# Method in brief: as §1
# A549-CANX-COX4 [7] = experiment: as above
# Method in brief: as §1
# A549-GM130-SQSTM1 [8] = experiment: as above
# Method in brief: as §1
# A549-TP53BP1-CLTA [9] = experiment: as above
# Method in brief: as §1
# A549-TUBA1B-RELA [10] = experiment: as above
# Method in brief: as §1
SMILES,phenotypically active (A549-ACTB-RAB5A [1]),phenotypically active (A549-CANX-COX4 [2]),phenotypically active (A549-GM130-SQSTM1 [3]),phenotypically active (A549-TP53BP1-CLTA [4]),phenotypically active (A549-TUBA1B-RELA [5]),phenotypically active (HepG2-ACTB-RAB5A),phenotypically active (HepG2-CANX-COX4),phenotypically active (HepG2-GM130-SQSTM1),phenotypically active (HepG2-TP53BP1-CLTA),phenotypically active (HepG2-TUBA1B-RELA),phenotypically active (WPMY1-ACTB-RAB5A),phenotypically active (WPMY1-CANX-COX4),phenotypically active (WPMY1-GM130-SQSTM1),phenotypically active (WPMY1-TP53BP1-CLTA),phenotypically active (WPMY1-TUBA1B-RELA),lowest phenotypically active concentration (A549-ACTB-RAB5A [6]),lowest phenotypically active concentration (A549-CANX-COX4 [7]),lowest phenotypically active concentration (A549-GM130-SQSTM1 [8]),lowest phenotypically active concentration (A549-TP53BP1-CLTA [9]),lowest phenotypically active concentration (A549-TUBA1B-RELA [10])
O=C(CCc1ccc(O)cc1)c1c(O)cc(O)cc1O[C@@H]1O[C@H](CO)[C@@H](O)[C@H](O)[C@H]1O [Phloridzin],0 (inactive),0 (inactive),0 (inactive),0 (inactive),0 (inactive),0 (inactive),0 (inactive),0 (inactive),0 (inactive),0 (inactive),0 (inactive),0 (inactive),0 (inactive),0 (inactive),0 (inactive),,,,,
CC(=O)[C@@]1(O)CC[C@H]2[C@@H]3C[C@H](C)C4=CC(=O)C=C[C@]4(C)[C@@]3(F)[C@@H](O)C[C@@]21C [fluorometholone],1 (active),1 (active),1 (active),1 (active),1 (active),0 (inactive),0 (inactive),0 (inactive),0 (inactive),0 (inactive),0 (inactive),0 (inactive),0 (inactive),0 (inactive),0 (inactive),≤ 0.3 µM,≤ 0.3 µM,≤ 0.3 µM,≤ 0.3 µM,≤ 0.3 µM
O=C(NCCO)c1cc(C(=O)NCCO)cc(C(=O)NCCO)c1,0 (inactive),0 (inactive),0 (inactive),0 (inactive),0 (inactive),0 (inactive),0 (inactive),0 (inactive),0 (inactive),0 (inactive),0 (inactive),0 (inactive),0 (inactive),0 (inactive),0 (inactive),,,,,
C[C@H]1C[C@@H]2[C@H]([C@@H](O)C[C@@]3(C)[C@H]2CC[C@]3(O)C(=O)CO)[C@@]2(C)C=CC(=O)C=C12 [methylprednisolone],1 (active),1 (active),1 (active),1 (active),1 (active),0 (inactive),0 (inactive),0 (inactive),0 (inactive),0 (inactive),0 (inactive),0 (inactive),0 (inactive),0 (inactive),0 (inactive),≤ 0.3 µM,≤ 0.3 µM,≤ 0.3 µM,≤ 0.3 µM,≤ 0.3 µM
CCCNC(C)C(=O)Nc1c(C)csc1C(=O)OC (stereo unspecified) [articaine],0 (inactive),0 (inactive),0 (inactive),0 (inactive),0 (inactive),0 (inactive),0 (inactive),0 (inactive),0 (inactive),0 (inactive),0 (inactive),0 (inactive),0 (inactive),0 (inactive),0 (inactive),,,,,
O=S(=O)(N[C@H](CO)C(C(F)(F)F)C(F)(F)F)c1ccc(Cl)s1 [begacestat],0 (inactive),0 (inactive),0 (inactive),0 (inactive),0 (inactive),0 (inactive),0 (inactive),0 (inactive),0 (inactive),0 (inactive),0 (inactive),0 (inactive),0 (inactive),0 (inactive),0 (inactive),,,,,
S=P(N1CC1)(N1CC1)N1CC1 [thiotepa],0 (inactive),0 (inactive),0 (inactive),0 (inactive),0 (inactive),0 (inactive),0 (inactive),0 (inactive),0 (inactive),0 (inactive),0 (inactive),0 (inactive),0 (inactive),0 (inactive),0 (inactive),,,,,
Nc1nc(OCC2CCCCC2)c2nc[nH]c2n1,1 (active),0 (inactive),0 (inactive),0 (inactive),0 (inactive),0 (inactive),0 (inactive),0 (inactive),0 (inactive),0 (inactive),0 (inactive),0 (inactive),0 (inactive),0 (inactive),0 (inactive),9 µM,,,,
C#Cc1cccc(Nc2ncnc3cc(OCCOC)c(OCCOC)cc23)c1 [erlotinib],1 (active),1 (active),1 (active),1 (active),1 (active),1 (active),1 (active),1 (active),1 (active),1 (active),0 (inactive),0 (inactive),0 (inactive),0 (inactive),0 (inactive),≤ 0.3 µM,3 µM,3 µM,1 µM,1 µM
COc1cc2ncnc(Nc3ccc(O)c(Br)c3)c2cc1OC,1 (active),1 (active),1 (active),1 (active),1 (active),1 (active),1 (active),1 (active),1 (active),1 (active),1 (active),1 (active),1 (active),1 (active),0 (inactive),1 µM,3 µM,3 µM,1 µM,3 µM
O=C1N[C@@H]2[C@@H](O)[C@@H](O)[C@H](O)[C@@H](CO)N2C1=O [Kifunensine],0 (inactive),0 (inactive),0 (inactive),0 (inactive),0 (inactive),0 (inactive),0 (inactive),0 (inactive),0 (inactive),0 (inactive),0 (inactive),0 (inactive),0 (inactive),0 (inactive),0 (inactive),,,,,
CC1(C)O[C@@H]2C[C@H]3[C@@H]4C[C@H](F)C5=CC(=O)CC[C@]5(C)[C@H]4[C@@H](O)C[C@]3(C)[C@]2(C(=O)CO)O1 [flurandrenolide],1 (active),1 (active),1 (active),1 (active),1 (active),0 (inactive),0 (inactive),0 (inactive),0 (inactive),0 (inactive),0 (inactive),0 (inactive),0 (inactive),0 (inactive),0 (inactive),≤ 0.3 µM,≤ 0.3 µM,≤ 0.3 µM,≤ 0.3 µM,≤ 0.3 µM
